DAX1 inh-1: inhibits human nuclear receptor DAX1. HEK293 Gal4-DAX1 luciferase reporter, luminescence. inhibition, % at 6.75 µM. 0.99% of 340,000 active. P51843;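 active means inhibition above the mean over all tested compounds plus 3 SD, cut at about 4.2% in these data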;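 further: 0% = DAX1-transfected cells with DMSO and 100% = empty-vector control cells with DMSO; inhibition shows as a rise in luminescence from relieved DAX1 repression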
Target sequence (P51843 207-470 limits assumed): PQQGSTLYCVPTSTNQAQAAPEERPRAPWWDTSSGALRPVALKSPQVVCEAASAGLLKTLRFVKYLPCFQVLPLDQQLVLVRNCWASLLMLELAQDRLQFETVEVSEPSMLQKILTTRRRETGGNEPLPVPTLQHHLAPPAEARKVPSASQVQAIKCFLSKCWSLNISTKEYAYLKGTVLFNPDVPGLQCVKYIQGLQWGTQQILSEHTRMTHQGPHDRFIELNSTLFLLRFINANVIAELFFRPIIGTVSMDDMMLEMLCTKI
ssDAF12 agonist: activates DAF-12 receptor from parasite S. stercoralis; HEK293 ssDAF-12/GRIP1 lit1-tk-luc reporter, luminescence; % of 3 µM dafachronic acid response; activation, % at 6.8 µM; 1% of 370,000 active; AID 652126;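 active means activation above the mean over all tested compounds plus 3 SD, cut at about 0.9% in these data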;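 further: 0% = DMSO-only wells and 100% = 3 µM delta7-dafachronic acid wells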
DAX1 inh-2: blocks DAX1 repression of SF-1 activated StAR promoter | HEK293T StAR-luciferase reporter, SF-1/DAX-1 repression relief | inhibition, % at 6.8 µM | 1.1% of 370,000 active;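 active means inhibition above the mean over all tested compounds plus 3 SD, cut at about 3.6% in these data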;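 further: 0% = DAX-1 cells with DMSO and 100% = cells lacking DAX-1 with DMSO; higher inhibition means more luminescence from relief of DAX-1 repression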
hcDAF-12 act: activators of H. contortus DAF-12 nuclear receptor | activation, % at 6.8 µM | HEK293 hcDAF-12 lit1-tk-luc reporter, luminescence; 0% DMSO, 100% Δ7-dafachronic acid | 1.4% of 370,000 active;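 active means activation above the mean of all tested compounds plus 3 SD, cut at about 5.5% in these data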;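 further: 100% = response to 3 µM Δ7-dafachronic acid high control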
hgDAF12 agonist: hgDAF-12 agonism, primary luciferase screen; HEK293 GAL4-hgDAF12 UAS-luciferase reporter, agonist luminescence; normalized to butyrate control; activation, % at 6.8 µM; 1.8% of 370,000 active; AID 687014;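 active means activation above a cutoff set at the mean of all screened compounds plus 3 SD, cut at about 10% in these data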;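 further: 0% = DMSO wells and 100% = sodium butyrate wells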
An asterisk follows results filed as active; . = no result shown. Compounds with a hit are over-represented: about 4.1% of the library has one in this group of screens.

SMILES	DAX1 inh-1	ssDAF12 agonist	DAX1 inh-2	hcDAF-12 act	hgDAF12 agonist
CC(=O)c1ccc(NC(=O)CSc2nnc(Cn3c(=O)sc4ccccc43)n2C)cc1	4.8*	-1.2	-0.1	-0.1	8.0
C[C@@H]1CN([C@H](C)CO)C(=O)CCCn2nncc2CO[C@H]1CN(C)C(=O)Nc1ccc2c(c1)OCCO2	.	1.5*	0.4	5.4	6.7
O=S1(=O)N[C@H](Cc2ccccc2)COc2cccc(N3CCC[C@H]3CO)c21	.	-0.7	-0.3	0.2	0.4
O=c1cccccc1NN=C1CCCCC1	5.8*	-0.4	1.6	2.7	10.6*
Cc1ccc(-n2c(SCC(=O)c3ccccc3Cl)nnc2-c2cnccn2)cc1	.	-0.5	1.6	-0.7	0.8
Cn1ccs/c1=N\C(=O)Nc1ccccc1	0.8	0.1	1.9	3.8	12.5*
CC(O)CNc1nc2sc3c(c2c(=O)n1CCc1ccccc1)CCCCC3 (stereo not given)	6.5*	-1.2	-0.5	-0.4	2.3
Oc1cc(-c2ccc(N3CCCCC3)nc2)cc2cccnc12	5.6*	.	.	.	.
O=C(O)c1ccc(CS(=O)(=O)c2cccc(C(F)(F)F)c2)o1	4.5*	-0.7	0.4	-0.7	-0.9
Cc1nc(-c2ccc(NC(=O)CC(C)C)cc2)cs1	0.9	-0.8	0.9	3.9	12.7*
NC(=O)c1cnn(-c2cc(Oc3ccccc3)ncn2)c1N	2.2	0.2	3.7*	2.2	8.9
CCCCc1nc2cc(C(=O)NC(C)c3cnn(C)c3)ccc2o1 (stereo not given)	0.9	-0.9	3.8*	2.2	7.5
Cc1c(C(=O)N(Cc2ccco2)Cc2cccs2)oc2ccccc12	5.5*	1.1*	1.0	-0.2	1.6
O=C1c2ccccc2NC(c2cccc(Cl)c2)N1N=C1CCCCCC1 (stereo not given)	4.9*	-0.6	1.5	1.6	7.1
O=C(CSc1nc2ccsc2c(=O)n1NC(=O)c1ccccc1)Nc1nccs1	1.2	-0.1	1.2	1.1	11.3*
O=C(NNC(=O)c1ccccc1Br)c1ccccc1Cl	5.5*	-0.5	0.8	-0.2	0.4
CCCCn1c(SCC(=O)NCCOC)nc2ccc(N3CCOCC3)cc2c1=O	4.8*	-1.3	0.2	-2.2	-2.0
NC(=O)c1ccccc1NC(=O)Nc1cccc(Cl)c1	-0.6	-1.1	-0.4	-0.2	2.9
COc1ccc2c(c1OC)C(=O)OC2Nc1nc(-c2cc3cc(Br)ccc3oc2=O)cs1 (stereo not given)	4.8*	-0.6	2.1	0.7	10.6*
CCn1c(CNC(=O)Cc2ccc(OC)cc2)nnc1SCC(=O)NC1CCCCC1	-0.4	1.0*	-0.2	0.0	-0.9
Nc1[nH]c(C(=O)c2ccccc2)c(-c2ccc(Cl)cc2)c1C(=O)NCCC1=CCCCC1	.	-1.2	.	-0.1	-1.8
O=C(NCCSCc1ccccc1)c1ccccc1	-0.5	-1.7	-0.5	-1.4	-0.8
Cc1nc2nc(C)c(NS(=O)(=O)c3ccc(Cl)cc3)c(=O)n2[nH]1	0.2	0.5	0.2	6.4*	4.0
O=[N+]([O-])c1cccc(-c2cnc3ccccc3n2)c1	1.3	1.0*	0.0	2.6	2.0
Cc1c(-c2ccccc2)[nH]n2c(=O)c3c(nc12)CCCC3	2.1	-0.5	2.5	2.4	10.5*
SMILES	DAX1 inh-1	ssDAF12 agonist	DAX1 inh-2	hcDAF-12 act	hgDAF12 agonist
COc1ccccc1Cc1c(C2CCCCC2)nc2c(C)cc(Br)cn12	.	-0.6	-1.1	-0.4	-1.3
Brc1ccc(-c2nnc(-c3cccc(Br)c3)o2)cc1	-0.8	-1.2	-0.1	-0.8	0.7
CCc1cc2c(=O)c(-c3cnn(-c4ccccc4)c3)c(C)oc2cc1OCC(=O)Nc1cccc(C)c1	0.7	-1.1	-0.5	-0.5	-1.7
COC(=O)[C@]12C[C@H](CC(=O)NCC34CC5CC(CC(C5)C3)C4)C(=O)N(Cc3ccco3)C1=C[C@H](C(C)C)O[C@@H]2C1CC1	.	-0.5	-1.3	-0.3	-2.2
Cc1ccc(/C=C2\SC(N3CCCC3)=NC2=O)cc1	.	-0.3	-0.7	-0.3	2.2
O=C(CSc1nc2ccccc2n1Cc1ccccc1)NN=C/C=C/c1ccccc1	.	-1.5	0.3	0.1	-1.4
O=c1oc2ccccc2cc1-c1nnc(NCc2ccco2)s1	2.0	0.3	3.9*	5.1	11.8*
COc1ccccc1CN1CCc2c([nH]c3ccccc23)C1	1.5	-0.8	-0.1	3.3	-0.8
Cc1ccc(Cc2c(-c3ccccc3)nc3cc(C)ccn23)cc1	2.3	1.3*	3.2	4.0	10.8*
Cc1ccc(-c2nnc(/C=C/c3ccccc3)o2)cc1	0.3	-1.0	2.0	2.6	10.8*
Cn1c(/N=C/c2c(O)ccc3ccccc23)nc2ccccc21	-0.4	1.3*	-1.4	0.0	-2.6
COc1cc(NC(=O)C(OC(=O)CNC(=O)c2ccccc2)c2ccccc2)cc(C(F)(F)F)c1 (stereo not given)	.	-2.1	.	-2.9	4.3
COc1ccc([N+](=O)[O-])cc1NC(=O)CSCc1ccc(Br)cc1	-1.7	1.0*	0.2	1.6	2.2
COC(=O)C1CN(Cc2ccc(OC)cc2)CCS(=O)(=O)N1Cc1ccc(OC)cc1 (stereo not given)	.	-0.8	-1.6	0.2	-1.6
O=C1Nc2ccc(Br)cc2C1(O)c1ccccc1 (stereo not given)	-0.8	-1.0	-0.4	0.8	0.0
Cc1cccc(NC(=S)NC(=O)/C=C/c2ccccc2)n1	4.3*	-0.9	1.0	2.2	6.0
O=S1(=O)CC(N2CCCC2)CN1C1CCCCC1 (stereo not given)	.	-1.5	4.3*	-0.9	0.6
COC(=O)[C@]12C[C@H](CC(=O)NCCc3ccccc3OC)C(=O)N(CCc3ccc(OC)c(OC)c3)C1=C[C@H](C(C)(C)C)O[C@@H]2C	.	-2.2	-1.5	-2.1	0.7
O=[N+]([O-])c1ccccc1NCc1c(O)ccc2ccccc12	2.7	1.6*	-0.2	6.3*	-0.8
COC(=O)[C@H]1C[C@]2(C(C=C(C)C)S(=O)(=O)c3ccccc3)c3ccccc3N[C@H]2N1 (stereo not given in full)	.	-1.7	.	1.2	1.1
COc1ccc(-c2nc(Cn3c(SCc4ccc(C)cc4)nc4ccncc43)c(C)o2)cc1OC	0.3	-1.2	0.5	3.0	11.5*
COC(=O)c1ccc2nc(C3CCCCC3)c(Cc3ccccc3C(F)(F)F)n2c1	.	-0.5	3.6*	2.1	1.6
Cc1ccc2nc(CN(C)C(=O)[C@H](CCc3ccccc3)NC(=O)[C@H]3O[C@@H](n4cnc5c(N)ncnc54)[C@H](O)[C@@H]3O)[nH]c2c1	.	-1.1	0.6	-0.3	-0.4
O=C(Nc1ccc2c(c1)OCCO2)C(c1ccnc2ccccc12)n1c(=O)c(-c2ccco2)nc2ccccc21 (stereo not given)	.	1.5*	2.8	5.1	7.3
COc1ccccc1CC(=O)NNS(=O)(=O)c1ccc([N+](=O)[O-])cc1	6.1*	-0.6	-0.5	-1.2	-1.6
CN(C)CCNc1nc2sc3c(c2c(=O)n1CCc1ccccc1)CCCCC3	7.0*	-0.6	1.3	-0.7	1.6
Cc1ccc(C2NNC(=O)C2NC(=O)c2ccccc2)cc1 (stereo not given)	4.5*	-0.6	0.9	0.6	5.0
COCCCNC(=O)C[C@H]1C[C@@]2(C(=O)OC)C(=C[C@H](COCc3ccccc3)O[C@@H]2C)N(CCc2ccc(OC)c(OC)c2)C1=O	.	-1.1	-0.5	-1.8	1.7
COc1cccc2c(=O)c3ccccc3oc12	4.5*	-0.8	1.1	0.1	5.2
COc1ccc(-c2cc(-c3nnc4sc(-c5cccs5)nn34)[nH]n2)cc1	.	-1.1	0.6	0.0	5.5

Assay outcomes from PubChem.
